38 compounds from PubChem BioAssay AID588683 (Broad Institute, 2011) can be followed below.

Results with a measured potency or affinity are listed apart. Active and inactive are the calls of the source. No rule for the calls is given here.

The target in the assay is Kelch-like ECH-associated protein 1 (Homo sapiens) + Nuclear factor erythroid 2-related factor 2 (Homo sapiens) (UniProt Q14145+Q16236). The assay can be described thus: disruptors of Keap1 binding to Nrf2 peptide – biochemical, fluorescence polarization, cherry-picked samples, dose response (AID 588683).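 Also: Kelch domain of Keap1 binding a fluorescein-labelled 9mer Nrf2 peptide; more negative means stronger inhibition of peptide binding.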 The settings on record: plate reader; series mostly up to 26 µM; activity change, negative = inhibition: at the top concentration. Background: In fluorescence polarisation assays a small probe gives low polarisation when free and higher when bound to something large.
Kelch-like ECH-associated protein 1 (Homo sapiens) + Nuclear factor erythroid 2-related factor 2 (Homo sapiens), sequence (Q14145 whole entry, looked up, the tested form may be a part): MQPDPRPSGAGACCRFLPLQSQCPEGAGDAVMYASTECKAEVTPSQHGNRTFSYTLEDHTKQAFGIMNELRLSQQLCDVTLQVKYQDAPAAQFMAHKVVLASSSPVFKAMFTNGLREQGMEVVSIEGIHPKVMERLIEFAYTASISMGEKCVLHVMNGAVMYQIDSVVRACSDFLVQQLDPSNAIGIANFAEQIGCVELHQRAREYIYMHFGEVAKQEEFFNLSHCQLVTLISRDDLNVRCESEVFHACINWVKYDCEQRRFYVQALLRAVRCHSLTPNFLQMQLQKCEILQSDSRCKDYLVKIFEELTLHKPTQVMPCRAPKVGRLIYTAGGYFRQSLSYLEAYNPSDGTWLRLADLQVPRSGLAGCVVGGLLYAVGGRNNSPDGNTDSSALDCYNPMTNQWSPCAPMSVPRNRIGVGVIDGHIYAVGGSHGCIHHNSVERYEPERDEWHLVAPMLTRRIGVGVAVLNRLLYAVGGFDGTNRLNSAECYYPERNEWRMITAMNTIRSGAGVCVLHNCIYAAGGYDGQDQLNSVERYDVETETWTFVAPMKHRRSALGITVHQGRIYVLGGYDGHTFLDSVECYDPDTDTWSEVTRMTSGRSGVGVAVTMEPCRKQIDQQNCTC
Kelch-like ECH-associated protein 1 (Homo sapiens) + Nuclear factor erythroid 2-related factor 2 (Homo sapiens), sequence (Q16236 whole entry, looked up, the tested form may be a part): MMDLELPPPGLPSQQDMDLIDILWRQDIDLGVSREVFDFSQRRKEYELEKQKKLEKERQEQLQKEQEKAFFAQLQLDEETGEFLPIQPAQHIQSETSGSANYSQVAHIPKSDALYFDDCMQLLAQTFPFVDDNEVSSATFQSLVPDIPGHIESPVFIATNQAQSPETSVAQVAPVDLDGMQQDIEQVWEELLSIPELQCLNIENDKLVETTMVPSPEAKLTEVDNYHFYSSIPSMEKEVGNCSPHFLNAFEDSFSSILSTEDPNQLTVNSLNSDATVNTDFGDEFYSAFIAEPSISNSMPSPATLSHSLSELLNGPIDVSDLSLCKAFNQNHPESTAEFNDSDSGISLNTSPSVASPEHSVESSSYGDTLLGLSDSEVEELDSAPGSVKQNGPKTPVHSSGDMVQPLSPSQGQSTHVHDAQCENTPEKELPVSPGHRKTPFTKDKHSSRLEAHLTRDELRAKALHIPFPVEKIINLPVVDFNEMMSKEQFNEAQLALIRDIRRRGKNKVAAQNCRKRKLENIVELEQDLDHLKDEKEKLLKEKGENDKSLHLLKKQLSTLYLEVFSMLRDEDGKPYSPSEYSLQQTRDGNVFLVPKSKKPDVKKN
`O=C(O)CC(Cn1cnnn1)c1ccccc1` (stereo not drawn): the “activity change, negative = inhibition” value was -3.47% (inactive). The figure for `O=S(=O)(O)c1ccc(O)c2cc(Nc3ccccc3)ccc12` is -3.04% (inactive).

For the compound `C=CCn1c(=O)/c(=C\c2ccsc2)s/c1=C(/C#N)C(=O)NCCN1CCOCC1`, the “activity change, negative = inhibition” value is -4.59% (inactive). The figure for `CCCCC1OC2(C)OC(=N)C1(C#N)C(C#N)(C#N)C2c1ccccc1` (stereo not drawn) is -7.41% (inactive); for `COc1ccc(OC)c(C(=O)c2coc3ccc(O)c(CN(C)C)c23)c1` it is -6.21% (inactive). The result for `CN(C)c1ccc(/C=N/NC(=O)CCC(=O)NCc2ccccc2)cc1` reads -5.52% (inactive); that for `Cc1ccc(S(=O)(=O)NCC(=O)OCC(=O)Nc2ccc3c(c2)OCCO3)cc1`, -2.89% (inactive). With `CC(=O)Nc1c(N)c2ccccc2oc1=O`, the “activity change, negative = inhibition” value is -4.6% (inactive). With `N=c1c(C(=O)NCc2ccc(F)cc2)cc2c(=O)n3ccccc3nc2n1Cc1cccnc1`, the “activity change, negative = inhibition” value is -11.4% (inactive). The result for `O=C(CSc1nc2ccccc2c(=O)n1CCCN1CCOCC1)Nc1ccccc1OC(F)F` reads -1.34% (inactive); that for `COc1cccc(NC(=O)CN(C)CC(=O)NCc2ccco2)c1`, -0.293% (inactive); that for `Cc1ccc(C)c(N2CCN(C(=O)c3cc4ccccn4n3)CC2)c1`, -1.58% (inactive). The result for `CCN(CC)c1ccc(C2Nc3cccc4cccc(c34)N2)cc1` reads 10.9% (inactive). As for `CCOC(=O)c1c(NC(=O)CN2CCN(S(=O)(=O)c3cc(Cl)ccc3Cl)CC2)sc(C(=O)N(C)C)c1C`, the “activity change, negative = inhibition” value was -10.3% (inactive).

In the case of `Cc1ccc(Cn2c(=N)c(C(=O)NC3CCCC3)cc3c(=O)n4ccccc4nc32)cc1`, the “activity change, negative = inhibition” value is -7.84% (inactive). The figure for `Cc1nnc(NC(=O)c2ccc3c(c2)NC(=O)CS3)s1` is -3.13% (inactive). For the compound `NC(=O)CC(NC(=O)Cc1cccc2ccccc12)c1ccc(NCc2ccccc2)c([N+](=O)[O-])c1` (stereo not drawn), the “activity change, negative = inhibition” value is -0.628% (inactive).

Take `O=C(CSCC(=O)Nc1ccccc1)N/N=C/c1c(O)ccc2ccccc12`: the “activity change, negative = inhibition” value was 10.7% (inactive). In the case of `c1ccc(-c2cn3nc4c(nc3n2)CCCC4)cc1`, the “activity change, negative = inhibition” value was 0.291% (inactive). The figure for `O=C1c2ccccc2-c2onc3ccc(N4CCCC4)c1c23` is 10.2% (inactive); for `CC(C)C(C(=O)O)N1C(=O)/C(=C/C=C/c2ccco2)SC1=S` (stereo not drawn) it is 5.72% (inactive); for `COc1ccccc1Cn1c(=S)[nH]c2ccccc2c1=O` it is -3.77% (inactive).

On to `O=C1c2cccc3c(N4CCCCC4)ccc(c23)C(=O)N1c1cccc(O)c1`, for which the “activity change, negative = inhibition” value is 38.4% (inactive). The result for `CCCc1cc(NC(=O)COC(=O)c2nccnc2N)n(-c2ccccc2)n1` reads 0.425% (inactive); that for `O=C(COC(=O)c1ccc([N+](=O)[O-])s1)Nc1cccc(S(=O)(=O)NC2=NCCCCC2)c1`, -14.6% (inactive); that for `O=C(O)c1cc(N2N=C(C(F)(F)F)/C(=C/C=C/c3ccco3)C2=O)ccc1Cl`, -25% (inactive).

`CC(=O)c1ccc2c(c1)C1C=CCC1C(C(=O)O)N2` (stereo not drawn): the “activity change, negative = inhibition” value is -4.16% (inactive). Regarding `COc1cc2c3nnc(-c4ccc(F)cc4)c-3cn(Cc3ccccc3)c2cc1OC`, the “activity change, negative = inhibition” value was 124% (inactive). The figure for `O=C(Nc1ccccn1)C1CCN(S(=O)(=O)c2ccc3c(c2)OCCO3)CC1` is -4.65% (inactive). The result for `Nc1nc(SCC(=O)Nc2cc(C(F)(F)F)ccc2N2CCOCC2)n[nH]1` reads -1.61% (inactive); that for `O=C1/C(=C/C=C/c2ccco2)SC(=S)N1NS(=O)(=O)c1ccccc1`, -4.92% (inactive). The result for `CCOC(=O)C1=C(C)NC(C)=C(C(=O)OCC)C1c1ccc([N+](=O)[O-])s1` reads 1.9% (inactive); that for `N/C(Cc1cccc2ccccc12)=N\O`, -1.95% (inactive); that for `CCCC1OC23CCCCC2C(C#N)(C#N)C1(C#N)C(=N)O3` (stereo not drawn), -1.32% (inactive). `CCCN1CNC(=S)N(c2cc(C)ccc2C)C1`: the “activity change, negative = inhibition” value was -10% (inactive).

Turning to `Cc1[nH]nc2c1C(CC(C)C)C(C#N)=C(N)O2` (stereo not drawn), the “activity change, negative = inhibition” value is 0.372% (inactive). The result for `OC(CCN1CCC2(CC1)OCCO2)C(F)(F)F` (stereo not drawn) reads -14% (inactive).

For `O=C(NNc1ncnc2sccc12)c1ccc(Cl)cc1`, the “activity change, negative = inhibition” value is 6.87% (inactive).
